Among all 5,500 compounds or so, about 2,000 (36%) were called active. Roughly 18% stayed inconclusive and do not appear here. This is one part of the list. Unmarked numbers belong to inactive results. Cut-off read from the data, not from the text of the source: active = normalized growth mostly below about 0.91 (no sharp cut-off); inconclusive = no clear call, values can overlap the other calls; inactive = mostly above about 0.92.
Test: chemical genetic growth profiling, strain panel (AID 1159580);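 note: tested at 20 µM; growth read once vehicle control cultures reached saturation at 30 °C; 1 = growth at the plate median or of vehicle wells; lower values mean less growth of the strain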
Conditions: growth OD
[1] = S. cerevisiae deletion strains, locus YAL013W, strain DEP1, active compounds read low
[2] = S. cerevisiae deletion strains, locus YBR229C, strain ROT2, active compounds read low
[3] = S. cerevisiae deletion strains, locus YDL101C, strain DUN1, active compounds read low
[4] = S. cerevisiae deletion strains, locus YDR150W, strain NUM1, active compounds read low
[5] = S. cerevisiae deletion strains, locus YEL061C, strain CIN8, active compounds read low
[6] = S. cerevisiae deletion strains, locus YGR078C, strain PAC10, active compounds read low
[7] = S. cerevisiae deletion strains, locus YHR030C, strain SLT2, active compounds read low
[8] = S. cerevisiae deletion strains, locus YHR087W, strain rtc3, active compounds read low
[9] = S. cerevisiae deletion strains, locus YJR043C, strain POL32, active compounds read low
[10] = S. cerevisiae deletion strains, locus YJR075W, strain HOC1, active compounds read low
[11] = S. cerevisiae deletion strains, locus YKL190W, strain CNB1, active compounds read low
[12] = S. cerevisiae deletion strains, locus YLR039C, strain RIC1, active compounds read low
[13] = S. cerevisiae deletion strains, locus YLR058C, strain SHM2 (second series), active compounds read low
[14] = S. cerevisiae deletion strains, locus YLR085C, strain ARP6, active compounds read low
[15] = S. cerevisiae deletion strains, locus YLR262C, strain YPT6, active compounds read low
[16] = S. cerevisiae deletion strains, locus YML094W, strain GIM5, active compounds read low
[17] = S. cerevisiae deletion strains, locus YMR219W, strain ESC1, active compounds read low
[18] = S. cerevisiae deletion strains, locus YMR263W, strain SAP30, active compounds read low
[19] = S. cerevisiae deletion strains, locus YNL153C, strain GIM3, active compounds read low
[20] = S. cerevisiae deletion strains, locus YNL298W, strain CLA4 (second series), active compounds read low
[21] = S. cerevisiae deletion strains, locus YNL322C, strain KRE1, active compounds read low
[22] = S. cerevisiae deletion strains, locus YNR030W, strain Alg12, active compounds read low
[23] = S. cerevisiae deletion strains, locus YPL055C, strain LGE1, active compounds read low
[24] = S. cerevisiae deletion strains, locus YPL241C, strain CIN2, active compounds read low
[25] = S. cerevisiae deletion strains, locus YPR135W, strain CTF4, active compounds read low
[26] = S. cerevisiae deletion strains, locus YDL134C, strain PPH21, active compounds read low
[27] = S. cerevisiae deletion strains, locus YJL187C, strain SWE1, active compounds read low
[28] = S. cerevisiae deletion strains, locus YMR307W, strain GAS1, active compounds read low
[29] = S. cerevisiae strains, strain wild type, active compounds read low

NNC(=O)c1cccnc1Oc1ccccc1
normalized growth [1]: 1.01 | normalized growth [2]: 0.998 | normalized growth [3]: 1.03 | normalized growth [4]: 1.04 | normalized growth [5]: 1.02 | normalized growth [6]: 1.02 | normalized growth [7]: 1.11 | normalized growth [8]: 1.02 | normalized growth [9]: 1.01 | normalized growth [10]: 1.03 | normalized growth [11]: 1.02 | normalized growth [12]: 1.12 | normalized growth [13]: 1 | normalized growth [14]: 1.12 | normalized growth [15]: 1.01 | normalized growth [16]: 1.03 | normalized growth [17]: 1.02 | normalized growth [18]: 1.02 | normalized growth [19]: 1.01 | normalized growth [20]: 1.08 | normalized growth [21]: 1.01 | normalized growth [22]: 1.03 | normalized growth [23]: 1.02 | normalized growth [24]: 1.04 | normalized growth [25]: 1.14

CC(C)(C)c1ccc(Oc2ncccc2NC(=O)c2ccccc2C(F)(F)F)cc1
normalized growth [1]: 0.986 | normalized growth [2]: 1.01 | normalized growth [3]: 1.02 | normalized growth [26]: 0.996 | normalized growth [4]: 1.06 | normalized growth [5]: 1 | normalized growth [6]: 0.992 | normalized growth [7]: 0.934 | normalized growth [8]: 1 | normalized growth [27]: 0.998 | normalized growth [9]: 0.948 | normalized growth [10]: 0.988 | normalized growth [11]: 1 | normalized growth [12]: 0.982 | normalized growth [13]: 0.986 | normalized growth [14]: 0.972 | normalized growth [15]: 0.967 | normalized growth [16]: 1.03 | normalized growth [17]: 0.999 | normalized growth [18]: 1.01 | normalized growth [28]: 0.876 | normalized growth [19]: 1 | normalized growth [20]: 0.987 | normalized growth [21]: 1 | normalized growth [22]: 0.993 | normalized growth [23]: 0.996 | normalized growth [24]: 0.987 | normalized growth [25]: 0.984

Cc1ccc(SC(=O)c2cccnc2Oc2ccccc2)cc1
normalized growth [1]: 0.972 | normalized growth [2]: 0.988 | normalized growth (S. cerevisiae deletion strains, locus YCL061C, strain MRC1, active compounds read low): 0.989 | normalized growth [3]: 1.03 | normalized growth [26]: 0.983 | normalized growth [4]: 1.02 | normalized growth [5]: 0.965 | normalized growth [6]: 0.992 | normalized growth [7]: 0.815 | normalized growth [8]: 0.953 | normalized growth [27]: 0.98 | normalized growth [9]: 0.992 | normalized growth [10]: 0.985 | normalized growth [12]: 0.723 (active) | normalized growth [13]: 0.992 | normalized growth [14]: 0.818 | normalized growth [15]: 0.679 (active) | normalized growth [16]: 0.949 | normalized growth [17]: 0.993 | normalized growth [18]: 0.984 | normalized growth [19]: 0.982 | normalized growth [20]: 0.925 | normalized growth [21]: 0.983 | normalized growth [22]: 0.91 | normalized growth [23]: 0.939 | normalized growth [24]: 0.94 | normalized growth [25]: 0.723 | normalized growth [29]: 0.952

CCSc1ncccc1C(=O)N[C@@H](CCSC)C(=O)OC
normalized growth [1]: 0.994 | normalized growth [2]: 0.996 | normalized growth [3]: 0.98 | normalized growth [4]: 0.906 | normalized growth [5]: 1.02 | normalized growth [6]: 0.993 | normalized growth (S. cerevisiae deletion strains, locus YGR229C, strain SMI1, active compounds read low): 1 | normalized growth [7]: 0.979 | normalized growth [8]: 1 | normalized growth [9]: 0.98 | normalized growth [10]: 1.01 | normalized growth [11]: 1.01 | normalized growth [12]: 1 | normalized growth [13]: 1.01 | normalized growth [14]: 1.04 | normalized growth [15]: 1.02 | normalized growth [16]: 1.03 | normalized growth [17]: 1.01 | normalized growth [18]: 1.01 | normalized growth [28]: 1.02 | normalized growth [19]: 0.999 | normalized growth [20]: 1.01 | normalized growth [21]: 1.01 | normalized growth [22]: 0.997 | normalized growth (S. cerevisiae deletion strains, locus YOL006C, strain TOP1, active compounds read low): 1 | normalized growth [23]: 1.09 | normalized growth [24]: 1.01 | normalized growth [25]: 0.91 | normalized growth [29]: 1

From PubChem BioAssay AID1159580 (chemical genetic matrix, 2015)
